Here are results for 22 sequences from the OligoGym collection.
Note: reference of the scale not given here.

The first assay concerns the target LIPA. Briefly: pooled miR-30 sensor sort-seq; sequence = guide strand. As to conditions: shRNA.
In turn, TATATCCATCTTCTGTCTCAAC came in with a sensor-assay potency score (higher = more potent) of -1.24.

In turn, TATGACATGAGTGCAAACGTGG registered a sensor-assay potency score (higher = more potent) of -0.073. For the sequence TATTGTAAGGAAATGATGCTGC, the sensor-assay potency score (higher = more potent) is 0.625. The same measure, in the same setting: the value for TTCAGTATGACATGAGTGCAAA was -1.31. TTGACTATGCACCTGCTGCAGG registered a sensor-assay potency score (higher = more potent) of -0.688. Same read-out and setting: the same measure for TACAAAGTAGTATTCGCCCTGC: -0.272; for TTAACAAGCATTGTACTGTTAG: -0.745; for ATCTTCTGTCTCAACTAGGTAT: -0.881.

With TTAACCATTAACAAGCATTGTA, the sensor-assay potency score (higher = more potent) stood at 0.00545. In turn, TTTGTCTCCAAATAAGTCCTTA showed a sensor-assay potency score (higher = more potent) of -0.0541.

The target of the next assay is LIPK. Described as above. As to conditions: shRNA.
Sequence TAATGTTGTATAAAGGAGGTGT returned a sensor-assay potency score (higher = more potent) of 0.558. TTTGTCACCAAACAACACCTTA: the sensor-assay potency score (higher = more potent) was -0.763. In turn, TTTCTTGTCATAACCATACATA yielded a sensor-assay potency score (higher = more potent) of -0.84.

TATTTAACTGTGACAACTGGAG came in with a sensor-assay potency score (higher = more potent) of -0.414. In the case of TTCCTTTCTTGTCATAACCATA, the sensor-assay potency score (higher = more potent) is -1.36.

On to TAGGTCTTGGTAAATTTCCTGA, for which the sensor-assay potency score (higher = more potent) was -0.456.

Sequence TAGCTTTCGATTGCACACTTTG registered a sensor-assay potency score (higher = more potent) of -1.01. Turning to AACACCTTAACTACTCGCCTGG, the sensor-assay potency score (higher = more potent) is -0.456. For the sequence TTGTTGTAACATCATACTCTTC, the sensor-assay potency score (higher = more potent) was -0.891. Take TTGTAGTGTGGAATCAGCTTGT: the sensor-assay potency score (higher = more potent) was determined as 0.39.

The sequence TATTGCTGTTGGAACTTCCATC returned a sensor-assay potency score (higher = more potent) of -0.879. The same measure, in the same setting: the same measure for TATCTTAATCTTTTTAGCCAGT: -0.586.
